HEK293 tox – Cytotoxic Profiling in HEK 293 Cell Line of Diverse Libraries Using Quantitative High-Throughput Screening; HEK 293 viability, ATP luminescence (CellTiter-Glo), 48-72 h; Potency, µM (series often up to 115 µM), inactives show at the highest dose activity change, negative = cytotoxicity, usual class: inhibitors; 94,000 tested, 6.6% active; also: % is scaled to controls: 0 for no effect and ±100 for the full control effect; nearly all actives have a fitted effect of over 60% in size
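HEK 293 cells seeded at 250 cells/well were exposed to compound for 48 or 72 hr at 37 degree Celsius. Viability taken as ATP content by CellTiter-Glo luminescence.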
HEK293 viab – GF-AFC viability counterscreen for inhibitors of alpha-synuclein gene (SNCA) expression; HEK-293-SNCA-luc viability, GF-AFC fluorescence, 24 h; AID 1671193, 2021; 150,000 tested, 0.12% active; Potency, µM (titrated, usually from 57.1 µM), for the others: at the top dose activity change, negative = cytotoxicity, usual class: cytotoxic;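 also: 0% = DMSO-treated cells and -100% = medium-only wells without cells; nearly all actives have a fitted effect of over 30% in size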
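HEK-293-SNCA-luc cells (1500/well) plated 24 h, then exposed 24 h to a dilution series; GF-AFC added 30 min at 37C, fluorescence 405/540 nm; normalised to medium-only and DMSO wells, Hill fit.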
hNpr1 antagonist – Natriuretic polypeptide receptor (hNpr1) antagonism - Primary qHTS; HEK293 hNpr1 GloSensor cGMP, ANP-stimulated luminescence; Potency, µM (highest dose often 46.3 µM), without a hit: at the top dose activity change, negative = inhibition, usual class: inhibitors; 76,000 tested, 1.6% active; AID 1347048, 2019; calls by dose curve; also: % is scaled to controls: 0 for no effect and ±100 for the full control effect; nearly all actives have a fitted effect of over 60% in size
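HEK293 cells stably expressing human Npr1 and cGMP GloSensor pGS-40F, loaded 2 h with 2% GloSensor reagent, given compound 30 min at room temperature. Luminescence read before and 20 min after 0.1 nM hNppA.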
FLuc inh-1 – Firefly luciferase inhibition profiling of diverse chemical library using quantitative high-throughput screening. Luciferin 4-monooxygenase (Photinus pyralis), P08659. purified P. pyralis luciferase, luminescence, biochemical. Potency, µM (doses to about 115 µM), actives largely listed as inhibitors. 76,000 tested, 2.5% active. AID 1347043, 2019; also: % is scaled to controls: 0 for no effect and ±100 for the full control effect; nearly all actives have a fitted effect of over 65% in size
Target sequence (P08659 whole entry, looked up): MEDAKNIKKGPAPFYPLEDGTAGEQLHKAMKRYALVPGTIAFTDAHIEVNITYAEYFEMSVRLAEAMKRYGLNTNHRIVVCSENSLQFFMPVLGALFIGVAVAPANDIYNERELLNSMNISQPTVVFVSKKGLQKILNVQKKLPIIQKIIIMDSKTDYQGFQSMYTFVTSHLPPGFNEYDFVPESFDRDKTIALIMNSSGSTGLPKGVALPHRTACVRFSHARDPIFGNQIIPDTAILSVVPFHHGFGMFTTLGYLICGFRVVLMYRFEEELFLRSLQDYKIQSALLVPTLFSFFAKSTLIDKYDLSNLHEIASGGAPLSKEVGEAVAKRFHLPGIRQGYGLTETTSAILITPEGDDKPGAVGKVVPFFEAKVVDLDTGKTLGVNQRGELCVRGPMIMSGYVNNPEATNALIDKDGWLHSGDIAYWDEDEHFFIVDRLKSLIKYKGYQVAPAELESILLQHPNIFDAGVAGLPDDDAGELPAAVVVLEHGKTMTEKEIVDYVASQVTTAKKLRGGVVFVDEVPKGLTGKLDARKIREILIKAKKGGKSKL
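FLuc 10nM, D-luciferin 10uM, ATP 10uM, Mg acetate 10mM, Tris acetate pH 7.5, Tween/BSA; cpd qHTS; enzyme added last; CCD luminescence.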
NIH3T3 tox – Cytotoxic Profiling in NIH 3T3 Cell Line of Diverse Libraries Using Quantitative High-Throughput Screening; NIH 3T3 viability, CellTiter-Glo ATP luminescence, 48-72 h; Potency, µM (series often up to 96.7 µM), for inactives: at the top dose activity change, negative = cytotoxicity, actives largely listed as inhibitors; 94,000 tested, 4.3% active; AID 1345082, 2018; also: % is scaled to controls: 0 for no effect and ±100 for the full control effect; nearly all actives have a fitted effect of over 55% in size
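Viability of NIH 3T3 cells after 48 or 72 hr compound treatment at 37 °C was assessed by CellTiter-Glo, with luminescence imaged following a 10 min room-temperature step.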
SNCA expr inh – Primary qHTS assay for inhibitors of alpha-synuclein gene (SNCA) expression | HEK-293 SNCA-luciferase knock-in, luminescence, 24 h | Potency, µM (highest dose often 57.2 µM), for the others: at the top dose activity change, negative = inhibition, usual class: inhibitors | 140,000 tested, 0.17% active | AID 1671194, 2021;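 also: plate controls were DMSO cells for no effect and cell-free wells for full effect; nearly all actives have a fitted effect of over 45% in size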
FLuc SDR -ATP – Firefly luciferase (FLuc-C-HiBiT) SDR gain of signal screen - without ATP; shares compounds with FLuc inh-1; Purified FLuc-C-HiBiT, Nano-Glo HiBiT luminescence, no ATP; Potency, µM (series often up to 32.7 µM), for the others: top-dose activation (signal gain), hits mostly activators; 1,300 tested, 7.8% active; also: nearly all actives have a fitted effect of over 55% in size
FLuc SDR ATP – Firefly luciferase (FLuc-C-HiBiT) SDR gain of signal screen - plus ATP; purified FLuc-C-HiBiT + ATP, HiBiT complementation luminescence; shares compounds with FLuc inh-1; 1,300 tested, 8.7% active; AID 1963319, 2024; Potency, µM (series often up to 32.7 µM), without a hit: at the top dose activation (gain of signal), most hits filed as activators;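 also: signal reports ligand binding via conformational change of the enzyme rather than luciferase catalysis; % of control where 0% means no effect; nearly all actives have a fitted effect of over 55% in size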
FLuc inh-2 – Firefly luciferase (FLuc-C-HiBiT) enzymatic inhibition screen - Functional assay | 1,300 tested, 42% active | AID 1963320, 2024 | purified FLuc-C-HiBiT enzyme, luciferin luminescence | Potency, µM (highest dose often 32.7 µM), inactives show at the highest dose activity change, negative = inhibition, actives largely listed as inhibitors | shares compounds with FLuc inh-1; also: % is scaled to controls: 0 for no effect and ±100 for the full control effect; nearly all actives have a fitted effect of over 70% in size
Starred values were filed as active, the others as inactive; i = inactive; u = inconclusive; x = no result given; [ ] = remark or other dose. A selection: hits, their analogues and other compounds. The true share with any hit is near 7.2%. Unless noted, calls follow the shape of the dose curve; as a rule, active = well fitted curve in the direction sought with a large enough effect; inconclusive = small, poorly fitted or top-dose-only effect, or another doubt; inactive = no such curve, though single readings can be large; an effect the other way counts as inactive or inconclusive. Potency is read from the fitted curve at half-maximal effect.

SMILES	HEK293 tox	HEK293 viab	hNpr1 antagonist	FLuc inh-1	NIH3T3 tox	SNCA expr inh	FLuc SDR -ATP	FLuc SDR ATP	FLuc inh-2
c1cncc(Nc2cc3c(cn2)CN(Cc2ccn[nH]2)CCN3)c1	x	x	x	x	x	x	21%[49.3 µM]	14%[49.3 µM]	u
COc1ccc(N2CC3CCC(C2)N3CC(C)C)cc1	-12%[172 µM]	-3%[87.6 µM]	x	x	-14%[138 µM]	6%[87.6 µM]	x	x	x
COc1ccc(-c2cccc(C(=O)N3CCC(NC(=O)c4ccncc4)CC3)c2)nn1	i	x	x	x	-1%	x	x	x	x
O=C(c1ccccc1Cl)N1CCN(Cc2ccccc2-c2cccnc2)CC1	u	5%[12.5 µM]	x	x	u	1%	x	x	x
CC(C)C[C@@H]1N[C@H](C(=O)NCCN2CCCC2)Cc2c[nH]c3cccc1c23	u	-3%[87.6 µM]	-7%[70.6 µM]	i	u	4%[87.6 µM]	x	x	x
Cc1cc2nc(-c3cccc(NC(=O)COc4ccc(C(C)C)cc4)c3)oc2cc1C	x	-10%	x	x	x	149%	28%	u	u
CS(=O)(=O)N1CCN(C(=O)CCC2CCN(c3cc(NC4CC4)ncn3)CC2)CC1	u	2%	u	u	-31%	u	x	x	x
Cc1ccc(-n2nc3c(=O)n(CCCC(=O)NCCc4ccccc4)nc(C)c3c2C)cc1	x	5%	x	x	x	22%	x	x	x
Cc1cc(CN(C)C(=O)c2csc3nc(-c4cccc(C(F)(F)F)c4)cn23)on1	u	1%	2%	u	u	-5%	x	x	x
Cc1cc2c(c(-c3nc4ccccc4s3)c1)OC(CNC(=O)c1occc1C)C2 (configuration not stated)	x	x	x	x	x	x	15%	12%	u
COc1ccc(CN2C=C(C(=O)OCc3nc(C4CCCCC4)no3)C(C)=NS2(=O)=O)cc1	u	-11%	u	i	u	-30%	x	x	x
Cc1cccc(N(C)c2ccc3cc(S(=O)(=O)N4CCCC4)ccc3n2)c1	x	6%	x	x	x	-7%	x	x	x
Cc1ccc(C(=O)NC2CC2)cc1-c1ccc2[nH]ncc2c1	x	x	x	x	x	x	17%	12%	-16%
Fc1ccc(Nc2ncc(-c3cccnc3)c3c2OCC3)cc1	-11%[172 µM]	13%[87.6 µM]	-18%[70.6 µM]	11µM*	u	114%[87.6 µM]	19%[49.3 µM]	14%[49.3 µM]	u
COc1cccc(CN2CCNc3cc(Nc4ccccc4)ncc3C2)c1	40µM*	u	-18%[70.6 µM]	5.6µM*	40µM*	24%[87.6 µM]	21%[49.3 µM]	15%[49.3 µM]	u
CNC(=O)C1CCCCN1Cc1ccc(-c2ccsc2)cc1 (configuration not stated)	u	3%[87.6 µM]	x	x	u	26%[87.6 µM]	x	x	x
CC1(NC(=O)C2CC2)CN(Cc2nc(-c3ccccc3OCc3ccccc3)cs2)C1	79µM*	-21%[87.6 µM]	-14%[70.6 µM]	7.9µM*	u	30%[87.6 µM]	19%[49.3 µM]	13%[49.3 µM]	u
COc1ccc(CNC(=O)Cn2cccc2C(=O)c2ccccc2C)cc1	x	-2%	x	x	x	197%	14%	13%	-11%
